Screening data deposited in PubChem BioAssay by several laboratories.
Shown are actives, neighbours in structure and some others; about 32% of the full set was active somewhere.
CYP2C19 activ: human CYP2C19 activators, primary screen, biochemical, luminescence. recombinant CYP2C19, luciferin-H EGE luminescence; stronger effect = higher value; 0 = fully inhibited enzyme, 1 = untreated enzyme. 96,000 tested, under 10 active. AID 1025, 2008. activation factor at 5 µM. Cytochrome P450 2C19 (Homo sapiens), P33261;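 active means activation factor of at least 2 at 5 µM in the primary screen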;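 further: 0 = wells with 2.5 mM tranylcypromine and 1 = vehicle-only wells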
Target sequence (P33261 whole entry, looked up): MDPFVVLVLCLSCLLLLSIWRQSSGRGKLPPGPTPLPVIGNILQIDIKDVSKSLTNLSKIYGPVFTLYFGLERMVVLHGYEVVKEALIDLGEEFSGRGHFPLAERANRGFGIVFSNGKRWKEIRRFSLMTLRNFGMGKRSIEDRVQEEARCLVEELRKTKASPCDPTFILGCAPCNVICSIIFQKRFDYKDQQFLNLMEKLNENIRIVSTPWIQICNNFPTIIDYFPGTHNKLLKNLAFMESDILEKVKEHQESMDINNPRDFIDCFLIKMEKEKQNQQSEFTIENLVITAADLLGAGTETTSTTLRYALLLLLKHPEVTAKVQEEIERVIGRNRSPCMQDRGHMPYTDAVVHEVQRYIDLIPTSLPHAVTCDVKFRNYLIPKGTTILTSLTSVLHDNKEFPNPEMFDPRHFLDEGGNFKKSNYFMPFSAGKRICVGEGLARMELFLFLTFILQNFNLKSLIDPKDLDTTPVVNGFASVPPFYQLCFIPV
PostGolgi ctrl: growth inhibition of yeast control strain, primary screen, counter-screen for post-Golgi transport modulator project. efflux-deficient yeast background strain, growth absorbance A615, 16 h. 98,000 compounds, 5% hits. inhibition, % at 10 µM
CYP2C19 inhib: blockers of cytochrome P450 2C19 activity – biochemical, luminescence, ADME assay, primary screen; P33261; CYP2C19 Supersomes, luciferin-H EGE luminescence, 30 min; inhibition, % at 5 µM; 96,000 compounds, 21% hits;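 active means CYP2C19 inhibition above a set limit at 5 µM in the primary screen, cut at about 50% in these data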;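 further: plate controls were negative control wells for no effect and 2.5 mM tranylcypromine positive control for full effect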
CYP2C9 inh: blockers of cytochrome P450 2C9 activity – biochemical, luminescence, ADME assay, primary screen | 96,000 compounds, 20% hits | inhibition, % at 5 µM | CYP2C9 Supersomes, luciferin-H conversion | AID 777, 2007;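 active means blocking of liver enzyme CYP2C9 beyond about 50% at 5 µM, limit read from the data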
PostGolgi yeast: phenotypic screen on post-Golgi transport, primary screen. 98,000 compounds, 0.9% hits. inhibition, % at 10 µM. post-Golgi transport phenotypic cell assay;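 further: yeast cells grown in 1536-well plates; yeast grown about 18 h at 30C before absorbance read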
CYP2C9 act: human CYP2C9 activators, primary screen, biochemical, luminescence; Cytochrome P450 2C9 (Homo sapiens), P11712; recombinant CYP2C9, luciferin-H conversion; stronger effect = higher value; factor 1 = untreated enzyme, 0 = blocked; activation factor at 5 µM; 96,000 compounds, 1.4% hits;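 active means activation factor of 2 or more for CYP2C9 at a 5 µM dose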;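 further: 0 = sulfaphenazole-blocked wells and 1 = vehicle-only wells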
The depositor's hits bear a star; . = no result shown. Unless noted, no stated cut-off is given here; in the data, active means inhibition above about 30%; inactive means the rest.

SMILES	CYP2C19 activ	PostGolgi ctrl	CYP2C19 inhib	CYP2C9 inh	PostGolgi yeast	CYP2C9 act
CSC1=NCCN1C(=O)c1ccc(Br)o1	0.9	-6	9	2	1	1
O=c1ccn(-c2cccc(C(F)(F)F)c2)nc1-c1ccn(-c2cccc(Cl)c2)n1	0.7	50*	28	52*	10	0.5
O=C(c1ccc(F)cc1)N1CCCCC(Sc2nnc3ccccn23)C1=O (stereo unspecified)	1.2	2	-18	-21	3	1.2
CC(C)CN1C(=O)c2ccc(C(=O)Nc3ccccn3)cc2C1=O	1	2	-2	16	-1	0.8
CCCN1C(=O)c2cc(C(=O)Nc3ccccc3CC)ccc2C1O (stereo unspecified)	0.9	-4	12	-4	1	1
Cc1ccc2c(c1)C(c1ccccc1)N(C(=O)c1ccc(Br)o1)CC(=O)N2 (stereo unspecified)	0.6	13	42	74*	-4	0.3
CSC1=C(C#N)C(c2ccccc2Cl)C2=C(N1)c1ccccc1C2=O (stereo unspecified)	0.5	4	53*	47	0	0.5
Cc1nc2c(c(=O)n1Cc1ccccc1Cl)c1nc3ccccc3nc1n2Cc1ccco1	1	.	4	52*	.	0.5
COc1ccc(C(C(=O)NC(C)(C)C)N(CC2CCCO2)C(=O)CCC(=O)Nc2cc(C)on2)cc1 (stereo unspecified)	0.5	-6	51*	84*	20	0.2
CC(=NC1CCCCC1)C1=C(O)c2ccccc2C1=O	0.1	.	87*	86*	.	0.1
O=C(N/C=N/OCc1ccc(Cl)cc1Cl)NOCc1ncc(C(F)(F)F)cc1Cl	0	34*	97*	86*	-4	0.1
CCC(C)NC(=O)CO/N=C/c1ccc(C(=O)OC)cc1 (stereo unspecified)	0.7	9	31	69*	1	0.3
CCCCOc1ccccc1NC(=O)CC1SC(=NCC)N(CC)C1=O (stereo unspecified)	0.3	-1	69*	-14	14	1.1
CC(C)N(Cc1nc(-c2ccccc2)no1)C(=O)c1ccc(Cl)cc1	0.2	10	79*	80*	0	0.2
Clc1ccc2nc(-c3ccc(Br)s3)cn2c1	0.5	31*	47	29	-4	0.7
CN(C)c1nc2c(c(=O)[nH]c(=O)n2C)n1Cc1ccc(F)cc1	1	7	-4	-1	-1	1
Cc1ccc(C(=O)NC(=S)Nc2ccc(S(=O)(=O)N(C)c3ccccc3)cc2)cc1	1	-3	5	5	-6	0.9
CCC1Oc2ccc(C)cc2N(Cc2cccc(C)c2)C1=O (stereo unspecified)	0.8	14	19	21	-1	0.8
O=C1c2ccccc2C(=O)N1CCSc1n[nH]c(=S)s1	0.9	6	6	82*	4	0.2
CCOC(=O)C1CCCCN1C(=O)CCc1c(C)nc2cc(-c3ccccc3)nn2c1C (stereo unspecified)	0.3	77*	68*	60*	3	0.4
COc1ccc(-c2cc(C(=O)N3CC4(C)CC3CC(C)(C)C4)no2)cc1 (stereo unspecified)	0.9	34*	8	27	-11	0.7
O=C(CCCCn1c(=O)c2ccccc2n(Cc2ccc(F)cc2Cl)c1=O)NCc1ccco1	0.1	14	88*	84*	3	0.2
CC(C)CCn1nnnc1C(c1ccc(F)cc1)N1CCN(C(=O)c2ccco2)CC1 (stereo unspecified)	0.4	5	63*	96*	-4	0
COCCn1c(SCC(=O)Nc2cc(C)on2)nnc1-c1c[nH]c2ccccc12	0.5	4	55*	75*	-4	0.3
O=C(Nc1ccccc1)NC1(C(=O)NCc2cccs2)CCCCC1	0.9	23	13	63*	14	0.4
SMILES	CYP2C19 activ	PostGolgi ctrl	CYP2C19 inhib	CYP2C9 inh	PostGolgi yeast	CYP2C9 act
N#CC(C(=O)c1ccco1)c1ccccn1 (stereo unspecified)	1	13	-2	28	-4	0.7
COc1cc(OC)cc(C(=O)NCc2nc(-c3ccccc3)no2)c1	0.3	-1	73*	61*	6	0.4
CC1CCCN(C(=O)Cn2c(-c3nonc3N)nc3ccccc32)C1 (stereo unspecified)	0.6	11	36	22	17	0.8
Oc1ccccc1C1=Nc2ccccc2N=C(c2cccs2)C1	0.8	30	23	38	0	0.6
Fc1ccc(Cn2nnnc2CN2CCN(C3CCCC3)CC2)cc1	1	6	5	0	4	1
CCOC(=O)C(C)Sc1nnc2n1C(C)(C)Cc1ccccc1-2 (stereo unspecified)	.	5	.	.	-3	.
Cc1ccc(C(=O)c2ccccc2C(=O)O)c(O)c1	1.1	-11	-6	28	-3	0.7
CC(=O)OC1CC(n2ccc(NC(=O)c3ccccc3)nc2=O)OC1CO (stereo unspecified)	1.1	0	-9	-3	-5	1
CCCCCCCCCCn1c2c(c(=N)c3c1CCC3)CCC2	0.8	97*	19	13	11	0.9
CCOC(=O)CSc1nc(N)c(C#N)c(CC(C)C)c1C#N	0.9	40*	9	28	1	0.7
CCn1c(=O)c2c(nc(SCc3ccccn3)n2C)n(C)c1=O	1	14	-4	-19	8	1.2
O=C(Nc1nnc(C23CC4CC(CC(C4)C2)C3)s1)c1ccc(N2C(=O)CCC2=O)cc1	1.1	15	-5	6	-14	0.9
CCOc1cc(S(=O)(=O)N2CCCCC2)ccc1F	0.8	9	17	-37	22	1.4
CCC(C)NC(=O)C1CCN(S(=O)(=O)CC)CC1 (stereo unspecified)	1	6	2	3	4	1
COc1ccc(Nc2nc(NCc3ccco3)nc(N/N=C/c3ccccc3)n2)cc1	1	30	-5	61*	19	0.4
Cc1ccc(NC(=O)C2CCCN2S(=O)(=O)c2cccc3cccnc23)cc1F (stereo unspecified)	0.8	21	23	94*	4	0.1
Cc1cc2nnc(SC3CCOC3=O)n2c2ccccc12 (stereo unspecified)	1	7	-1	-108	-5	2.1*
O=C1c2ccccc2NC(c2ccc(Cl)cc2Cl)N1O (stereo unspecified)	0.8	11	25	14	3	0.9
Cc1[nH]c2ccccc2c(=O)c1SC(F)(F)C(F)C(F)(F)F (stereo unspecified)	0.4	19	58*	22	-2	0.8
CC(C)(C)c1ccc(NC(=S)NCc2cccs2)cc1	0.6	9	36	-29	7	1.3
COc1ccc(OC)c(NC(=O)C2CCCN(S(=O)(=O)c3cccc4nonc34)C2)c1 (stereo unspecified)	0.8	5	20	5	15	0.9
